Test results published in PubChem BioAssay (NCATS).
Records with an inconclusive call do not appear. Activity calls are given as the source filed them. The call rests on the fitted dose curve; in most records, active means well fitted curve in the direction sought with a large enough effect; inconclusive means small, poorly fitted or top-dose-only effect, or another doubt; inactive means no such curve, though single readings can be large; an effect the other way counts as inactive or inconclusive.

tested on: not listed separately; assay: qHTS to identify inhibitors of the type 1 interferon - major histocompatibility complex class I in skeletal muscle: primary screen against the NCATS Mechanism Interrogation Plate v5.0 (MIPE) Libary (AID 1347411); settings: iHSKM cells + IFN-b, HiBiT-tagged MHC-I luminescence, 24 h; series mostly up to 45.8 µM; activity change, negative = inhibition: at the top concentration;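 further: plate controls were vehicle for no effect and reference inhibitor for full effect; nearly all actives have a fitted effect of over 65% in size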
In short: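 Seed engineered human myoblasts (HLA-B HiBit) in medium without dexamethasone containing 4 ng/ml IFN-beta; after 1 hr add compound titrations (top 46 uM final). Incubate 24 hrs at 37 C, lyse 10 min with HiBiT reagent, read luminescence.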

| Compound | activity change, negative = inhibition |
| --- | --- |
| CNC(=O)[C@H](Cc1c[nH]c2ccccc12)NC(=O)[C@@H](CC(=O)NO)CC(C)C | 10.3% (inactive) |
| C=C1[C@H](CO)[C@@H](O)C[C@@H]1n1cnc2c(=O)[nH]c(N)nc21 | -1.34% (inactive) |
| CCCCC[C@H](O)/C=C/[C@H]1[C@H](O)CC(=O)[C@@H]1CCCCCCC(=O)O | -18.8% (inactive) |
| NC[C@H]1O[C@H](O[C@H]2[C@H](O)[C@@H](O[C@H]3O[C@H](CO)[C@@H](O)[C@H](N)[C@H]3O)[C@H](N)C[C@@H]2N)[C@H](N)C[C@@H]1O | 11.1% (inactive) |
| COc1cc(C)c(/C=C/C(C)=C/C=C/C(C)=C/C(=O)O)c(C)c1C | -5.2% (inactive) |

target: Calcium and integrin-binding protein 1 (Homo sapiens) (UniProt Q99828); assay: Primary qHTS for Identification of Calcium Integrin Binding Protein 1 (CIB1) Competitor (AID 1508620); settings: CIB1-GST / FITC-alphaIIb peptide fluorescence polarization; series mostly up to 114 µM; activity change, negative = inhibition: at the top concentration;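 further: GST tagged CIB1 binding a fluorescein labelled alphaIIb integrin peptide tracer; top concentration of the series differs between compounds; on the % scale 0 is the no-effect control and ±100 the full control effect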
Sequence (Q99828 whole entry, looked up): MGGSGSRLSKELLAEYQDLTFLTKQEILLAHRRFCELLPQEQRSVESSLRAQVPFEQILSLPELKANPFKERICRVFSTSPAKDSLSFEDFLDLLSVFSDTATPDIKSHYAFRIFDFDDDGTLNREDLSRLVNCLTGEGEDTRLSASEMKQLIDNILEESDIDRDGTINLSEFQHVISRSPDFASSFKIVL
In short: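 CIB1-GST (1 uM final) and compound incubated 15 min at room temperature before adding FITC-alphaIIb peptide tracer (100 nM final). Competition for binding read by fluorescence polarization (ex 480, em 540) after another 15 min at room temperature.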

| Compound | activity change, negative = inhibition |
| --- | --- |
| C=C1CC[C@H](O)CC1=C/C=C1\CCC[C@]2(C)[C@@H]([C@H](C)/C=C/[C@H](C)C(C)C)CC[C@@H]12 | -2.06% (inactive) |
| CO[C@H]1C[C@@H]2CC[C@@H](C)[C@@](O)(O2)C(=O)C(=O)N2CCCC[C@H]2C(=O)O[C@H]([C@H](C)C[C@@H]2CC[C@@H](OC(=O)C(C)(CO)CO)[C@H](OC)C2)CC(=O)[C@H](C)/C=C(\C)[C@@H](O)[C@@H](OC)C(=O)[C@H](C)C[C@H](C)/C=C/C=C/C=C/1C | -10.5% (inactive) |
| CC1CC(OC(=O)C(O)c2ccccc2)CC(C)(C)C1 (centres undefined) | -3.67% (inactive) |
| CC(C)(C)c1ccc(CN2CCN(C(c3ccccc3)c3ccc(Cl)cc3)CC2)cc1 (centres undefined) | 0.334% (inactive) |
| C=C1[C@H](CO)[C@@H](O)C[C@@H]1n1cnc2c(=O)[nH]c(N)nc21 | -3.81% (inactive) |
| C[C@]12CC[C@@H]3c4ccc(OC(=O)c5ccccc5)cc4CC[C@H]3[C@@H]1CC[C@@H]2O | 0.37% (inactive) |
| COc1ccc(C[C@H](C)NC[C@@H](O)c2ccc(O)c(NC=O)c2)cc1 | -11.2% (inactive) |
| C/C(=C\C(=O)OCCCCCCCCC(=O)O)C[C@@H]1OC[C@H](C[C@@H]2O[C@H]2[C@@H](C)[C@H](C)O)[C@@H](O)[C@H]1O | -3.62% (inactive) |
| CC(=O)Nc1ccc(NC(=S)NC(=O)c2ccc(C(C)(C)C)cc2)cc1 | 2.39% (inactive) |
| CCN(CC)CCOCCOC(=O)C(CC)(CC)c1ccccc1 | 5.39% (inactive) |

tested on: not listed separately; assay: Primary qHTS for small molecule stabilizers of the endoplasmic reticulum resident proteome: Secreted ER Calcium Modulated Protein (SERCaMP) assay (AID 1508630); settings: SH-SY5Y GLuc-SERCaMP (Gaussia luciferase released on ER calcium loss) secretion, thapsigargin, luminescence; series mostly up to 38.4 µM; activity change, negative = inhibition: at the top concentration; further: on the % scale 0 is the no-effect control and ±100 the full control effect
In short: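 The SH-SY5Y reporter protocol was run at 3 concentrations up to 38.3 uM (primary) or 11 concentrations (follow-up): 16 h compound, 100 nM thapsigargin for 4 h, then extracellular luciferase luminescence.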

| Compound | activity change, negative = inhibition | outcome |
| --- | --- | --- |
| O=C(O)CCC/C=C\C[C@@H]1[C@@H](/C=C/[C@@H](O)COc2cccc(Cl)c2)[C@H](O)C[C@@H]1O | -16.6% [at 3.88 µM] (inactive) | – |
| N[C@H](CC(=O)O)C(=O)O | – | inactive |
| N#Cc1ccc2c(c1)N(CCCN1CCC(O)CC1)c1ccccc1S2 | 3.14% (inactive) | – |
| O=C(O)Cc1nn(Cc2ccc(Br)cc2F)c(=O)c2ccccc12 | -16.8% (inactive) | – |
| O=C(O)c1ccc(NC2OC[C@@H](O)[C@H](O)[C@H]2O)cc1 (some centres undefined) | -7.5% (inactive) | – |
| CC/C=C\C/C=C\C/C=C\CCCCCCCC(=O)O | -26.6% [at 3.88 µM] (inactive) | – |
| CCC(C)[C@@H](N)C(=O)O (some centres undefined) | -4.82% (inactive) | – |
| CNC(=O)[C@H](Cc1c[nH]c2ccccc12)NC(=O)[C@@H](CC(=O)NO)CC(C)C | -12.2% (inactive) | – |
| CCCCC[C@H](O)/C=C/[C@H]1[C@H](O)CC(=O)[C@@H]1CCCCCCC(=O)O | -7.33% [at 3.88 µM] (inactive) | – |
| NC[C@H]1O[C@H](O[C@H]2[C@H](O)[C@@H](O[C@H]3O[C@H](CO)[C@@H](O)[C@H](N)[C@H]3O)[C@H](N)C[C@@H]2N)[C@H](N)C[C@@H]1O | -16.6% (inactive) | – |
| O=C1CCC(c2ccccc2)(C2CCN(Cc3ccccc3)CC2)C(=O)N1 (centres undefined) | -10.3% (inactive) | – |
| NC(=O)c1ccc[n+]([C@@H]2O[C@H](COP(=O)([O-])OP(=O)(O)OC[C@H]3O[C@@H](n4cnc5c(N)ncnc54)[C@H](O)[C@@H]3O)[C@@H](O)[C@H]2O)c1 | -13.2% [at 13 µM] (inactive) | – |
| COc1cc(C)c(/C=C/C(C)=C/C=C/C(C)=C/C(=O)O)c(C)c1C | -7.72% (inactive) | – |
| CC/C=C\C/C=C\C/C=C\C/C=C\C/C=C\C/C=C\CCC(=O)O | – | inactive |
